# Measured values from PubChem BioAssay (EPA / NIEHS).
# Records with an inconclusive call do not appear. The source made the active and inactive calls. Rule for the calls: active = hit-call score of the fitted dose curve at least 0.9, where 1 is the maximum; inconclusive = response in the unintended direction; inactive = score below 0.9.
# Read-out: alkyl and aryl transferase (GSTA2), GSTA2 (gene 2939)
# Experiment: CLD_GSTA2_6hr: CellzDirect (CLD) Gene Expression Assay for alkyl and aryl transferase (GSTA2) at 6 hours (AID 2283666)
# Method: CLD_6hr is a cell-based, multiplexed-readout assay that uses hepatocyte, a human liver primary cell, with measurements taken at 6 hours after chemical dosing in a 96-well plate.CLD_GSTA2_6hr is one of 16 assay component(s) measured or calculated from the CLD_6hr assay. It is designed to make measurements of mRNA induction, a form of inducible reporter, as detected with chemiluminescence signals by Quantitative Nuclease Protection Assay (qNPA) technology.Data from the assay component CLD_GSTA2_6hr was analyzed at the endpoint, CLD_GSTA2_6hr, in the positive analysis fitting direction relative to DMSO as the negative control and baseline of activity. Using a type of inducible reporter, gain-of-signal activity can be used to understand changes in the reporter gene as they relate to the gene GSTA2. Furthermore, this assay endpoint can be referred to as a primary readout. To generalize the intended target to other relatable targets, this assay endpoint is annotated to the transferase intended target family, where subfamily is alkyl and aryl transferase.
# Human hepatocyte cultures were treated daily for two consecutive days with fresh dosing solutions containing appropriate concentrations of the 320 ToxCast chemicals (chemical identities were blinded to CellzDirect and other ToxCast collaborators), vehicle control (0.2% DMSO), and positive control inducers as summarized in Table 1. Due to the large number of treatment groups and chemicals examined, the ToxCast chemicals were divided into two groups (spanning two independent cultures of hepatocytes from separate donor preparations (Hu778: ToxCast plates 1 and 2; Hu776: ToxCast plates 3 and 4). Each preparation of human hepatocyte cultures was treated with respective vehicle control, medium only control, set of six positive controls/reference chemicals for the five hepatic receptor pathways, and a subset of eight of the ToxCast chemicals (indoxacarb, pyrithiobac-sodium, norflurazon, cyhalofop-butyl, methomyl, thiram, acetochlor, and propiconazole). These replicate data, coupled with internal replicates designed within the blinded ToxCast chemical library, provided additional data to evaluate interindividual differences between hepatocyte preparations and their potential impact on chemical profiles.Cell morphology and integrity were evaluated using phase-contrast microscopy as an indicator of hepatocyte cell health (Tyson & Green, 1987). Cultures for each treatment group (i.e., media, vehicle [0.2% DMSO], positive control inducers [multiple concentrations], and the ToxCast chemicals [multiple concentrations]) were observed and cell morphology was assessed relative to vehicle control cultures at each harvest time point (0, 6, 24, or 48 h). […] Images were evaluated at the conclusion of the study to assess changes in cell integrity and account for the effects of chemical exposure on uncharacteristic changes in concentration-dependent gene expression profiles. The results from these determinations of apparent cytotoxicity were annotated (yes/no) alongside the corresponding qNPA data for reference.At the conclusion of each treatment period, hepatocyte cultures (96-well) were washed with 1 volume of HBSS, lysed by addition of 25 ul ArrayPlate lysis buffer (HTG, Tucson, AZ), and 70 ul/well of Denaturation Oil, denatured by incubation at 95C for 10 min, and frozen at approximately -70C until analysis by nuclease protection assay (qNPA) (Roberts et al., 2007). For qNPA analysis, cell lysates were thawed at 50C for approximately 30 min, qNPA probes were added, and samples were incubated at 95C for 10 min to begin the detection process by denaturing the target RNA, dissociating the duplexes and secondary structure hybridization. At the conclusion of the hybridization period, S1 nuclease reagent was added to each sample to digest all nonprotected nucleotides at 50C for 60-90 min. […]
row,SMILES,outcome
1,COC(=O)NS(=O)(=O)c1ccc(N)cc1,inactive
2,CC(C)N1C(=O)N(c2ccccc2)CSC1=NC(C)(C)C,inactive
3,N#CN=C1SCCN1Cc1ccc(Cl)nc1,inactive
4,COCC(C)N(C(=O)CCl)c1c(C)csc1C (stereo not given),inactive
5,COc1cc(Cl)c(OC)cc1Cl,inactive
6,Nc1c(Cl)c(Cl)nc(C(=O)O)c1Cl,inactive
7,CCOP(=O)(OCC)Oc1nc(Cl)c(Cl)cc1Cl,inactive
8,CC(C)C1(C)N=C(c2ncccc2C(=O)O)NC1=O (stereo not given),inactive
9,O=c1n(Cl)c(=O)n(Cl)c(=O)n1Cl,inactive
10,C=C(C)CN(CC)c1c([N+](=O)[O-])cc(C(F)(F)F)cc1[N+](=O)[O-],inactive
11,COC(=O)N(C(=O)N1CO[C@@]2(C(=O)OC)Cc3cc(Cl)ccc3C2=N1)c1ccc(OC(F)(F)F)cc1,inactive
12,CC1(C)CCC(=Cc2ccc(Cl)cc2)C1(O)Cn1cncn1 (stereo not given),inactive
13,CNC(=O)N(C)c1nnc(C(C)(C)C)s1,inactive
14,Clc1cccc(C(Cl)(Cl)Cl)n1,inactive
15,COCc1cnc(C2=NC(C)(C(C)C)C(=O)N2)c(C(=O)O)c1 (stereo not given),inactive
16,CC1(C)CON(Cc2ccccc2Cl)C1=O,inactive
17,O=P(O)(O)CCCl,inactive
18,CCOc1nc(C(Cl)(Cl)Cl)ns1,inactive
19,CO/N=C(/C1=NOCCO1)c1ccccc1Oc1ncnc(Oc2ccccc2Cl)c1F,inactive
20,CCOc1cc(C(C)(C)C)ccc1C1COC(c2c(F)cccc2F)=N1 (stereo not given),inactive

row,SMILES,outcome
1,Cc1ccc(N=CN(C)C=Nc2ccc(C)cc2C)c(C)c1,inactive
2,CC(C)N1C(=O)c2ccccc2NS1(=O)=O,inactive
3,Cc1nc(N(C)C)nc(OC(=O)N(C)C)c1C,inactive
4,CC1(C)C(C=C(Cl)Cl)C1C(=O)OC(C#N)c1cccc(Oc2ccccc2)c1 (stereo not given),inactive
5,CCCN(CC)CC1COC2(CCC(C(C)(C)C)CC2)O1 (stereo not given),inactive
6,CS(=O)(=O)c1ccc(C(=O)C2C(=O)CCCC2=O)c([N+](=O)[O-])c1,inactive
7,CC(C)Oc1cccc(NC(=O)c2ccccc2C(F)(F)F)c1,inactive
8,Cc1cnc(C2=NC(C)(C(C)C)C(=O)N2)c(C(=O)O)c1 (stereo not given),inactive
9,COCC(=O)N(c1c(C)cccc1C)C(C)C(=O)OC (stereo not given),inactive
10,CCOP(=S)(OCC)Oc1nc(Cl)n(C(C)C)n1,inactive
11,CSC(=O)c1c(C(F)F)nc(C(F)(F)F)c(C(=O)SC)c1CC(C)C,inactive
12,COP(=S)(OC)SCn1nnc2ccccc2c1=O,inactive
13,C=CCOC(=O)C(C)(C)OC(=O)c1cc(-n2c(=O)cc(C(F)(F)F)n(C)c2=O)ccc1Cl,inactive
14,COP(=O)(OC)O/C(C)=C/C(=O)N(C)C,inactive
15,CN=C=S,inactive
16,CCNP(=S)(OC)O/C(C)=C/C(=O)OC(C)C (stereo not given),inactive
17,CC(C)(C)C(=O)C(Oc1ccc(Cl)cc1)n1cncn1 (stereo not given),inactive
18,N#Cc1c(Cl)cccc1Cl,inactive
19,COP(=S)(OC)Oc1ccc([N+](=O)[O-])c(C)c1,inactive
20,CCNC(=O)NC(=O)C(C#N)=NOC,inactive
